HSF-1 act: increases HSF-1 driven luciferase reporter signal | NIH3T3-HGL HSF-1 luciferase reporter, MG132, 8 h; 100% = twice DMSO control signal | activation, % at 9 µM | 300,000 compounds, 1.7% hits;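 active = mean replicate activation of at least 50% with a set share of replicates each reaching 50%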;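 also: 0% = median of the neutral control wells and 100% = twice that signal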
DAX1 inh: NR0B1 (DAX1) inhibition; 340,000 compounds, 0.99% hits; HEK293 Gal4-DAX1 luciferase reporter, luminescence; P51843; inhibition, % at 6.75 µM;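 active = inhibition above the mean over all tested compounds plus 3 SD, cut at about 4.2% in these data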;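 also: 0% = DAX1-transfected cells with DMSO and 100% = empty-vector control cells with DMSO; inhibition shows as a rise in luminescence from relieved DAX1 repression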
Target sequence (P51843 207-470 limits assumed): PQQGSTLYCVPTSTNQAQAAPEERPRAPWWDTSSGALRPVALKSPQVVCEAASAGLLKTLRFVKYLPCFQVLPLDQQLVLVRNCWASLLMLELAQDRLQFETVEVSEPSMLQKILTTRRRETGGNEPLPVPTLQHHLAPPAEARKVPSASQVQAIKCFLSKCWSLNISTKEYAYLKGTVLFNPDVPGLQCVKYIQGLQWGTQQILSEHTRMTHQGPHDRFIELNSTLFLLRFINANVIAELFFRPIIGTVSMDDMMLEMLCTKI
HSF1 inh: HSF1 inhibition; NIH3T3-HGL HSE-luciferase, MG132-induced, luminescence 8 h; hits give low values; 300,000 compounds, 0.77% hits; activity change, negative = inhibition, % at 7.5 µM (by protocol);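 active = more than half of replicate wells show activity change below -50%, luminescence cut by over half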;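 also: luciferase reports HSF-1 transcriptional activity via heat shock element; 0% = median of DMSO wells and -100% = zero luminescence signal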
GAA850 FXN act: activators of GAA850 frataxin (FXN) promoter | activation, % at 6 µM | HEK293 lucGAA850 FXN promoter luciferase reporter, 24 h; percent of 10 µM SAHA response | 360,000 compounds, 0.56% hits;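 active = activation above the average of all compounds screened plus 3 SD, cutoff fixed separately per campaign, cut at about 7.5% in these data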;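 also: 0% = DMSO wells and 100% = 10 µM SAHA wells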
AHR act: activates the human aryl hydrocarbon receptor | 320,000 compounds, 2.5% hits | AHR-responsive luciferase reporter cells, luminescence | activation, % at 5 µM | AID 2796 | P35869; in the data active = activation above about 47%;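 also: 0% = vehicle wells and 100% = reference agonist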
Starred values were filed as active, the others as inactive; ? = inconclusive; / = no result given. An excerpt weighted towards active compounds, which were near 5.4% of everything screened.

SMILES	HSF-1 act	DAX1 inh	HSF1 inh	GAA850 FXN act	AHR act
COc1cc(/C=C2\SC(=O)N(CCNC(=O)c3sc4cc(F)ccc4c3Cl)C2=O)cc(OC)c1OC	-9	1	3	-1	4
c1ccc(CNc2nc(NCc3ccccc3)c3ccccc3n2)cc1	-65	0	-60*	-3	4
CC(=O)c1cccc(NC(=O)Nc2nc(C)cc(C)n2)c1	25	4.7*	5	5	30
Cc1ccc2nc(N3C(=O)C(O)=C(C(=O)c4ccco4)C3c3cccs3)sc2c1 (centres undefined)	66*	1	35	2	21
COc1ccc2c(c1)c(C(=O)N/N=C/c1ccccc1Cl)c(C)n2C	56*	2	16	0	57*
Cc1ccc(/C=N/N(Cc2ccccc2)c2ccccc2)o1	106*	0	60	3	13
O=C(Nc1ccc(Br)cc1F)c1sccc1-n1cccc1	3	0	-1	-1	103*
O=C(COC(=O)c1ccc(Br)cc1)NC(=O)NCc1ccccc1	/	1	/	0	0
Cc1cc(C)nc(Nc2n[nH]c(-c3ccccc3Cl)n2)n1	32	0	20	1	17
O=C(N[C@H](C(=O)O)c1ccccc1)C1CCC(Cn2cnc3ccccc3c2=O)CC1 (some centres undefined)	-6	4.6*	-9	-4	0
C=CCNC(=S)N/N=C/c1ccc(-c2cc(Cl)ccc2Cl)o1	-12	0	-14	2	18
O=C(C1CCC(Cn2c(=S)[nH]c3ccccc3c2=O)CC1)N1CCN(c2ccccc2)CC1 (centres undefined)	12	-1	-2	0	2
O=[N+]([O-])c1cccc(N(CC2CO2)S(=O)(=O)c2ccccc2)c1 (centres undefined)	30	0	13	0	-2
Cc1cccc(NC(=O)c2ccc(NC(=O)c3ccccc3Br)cc2)c1	23	0	1	3	0
O=C(/C=C/Nc1ccc(F)c(F)c1)c1ccc(Br)cc1	?	1	30	5	0
Cc1csc(SCC(=O)NC2CCC(C)CC2)n1 (centres undefined)	21	1	4	-2	5
COc1cc(Cl)ccc1OC1(C)CCN(Cc2ccc(-c3ccccn3)cc2)C1 (centres undefined)	/	/	/	2	/
CC(=O)c1c(C)n([O-])c2ccc(C)cc2[n+]1=O	-17	1	-6	2	60*
COc1cc(NS(=O)(=O)c2cc(C)ccc2OC)c(OC)cc1Cl	67*	-1	20	-1	20
COc1ccc(C(=O)/C=C/Nc2c(C)n(C)n(-c3ccccc3)c2=O)c(OC)c1	1	0	6	1	-1
S=c1nc[nH]c2c1[nH]c1ccccc12	2	2	1	0	44
COc1ccc(C(C[N+](=O)[O-])c2c(C)[nH]c3ccccc23)cc1OC (centres undefined)	-6	0	-3	6	60*
CCN(CC)c1ccc(/C=N/NC(=O)Nc2nonc2N)cc1	33	-1	6	3	67*
O=C(c1cnn2c(C(F)(F)F)cc(-c3ccccc3)nc12)N1CCCCC1c1cccnc1 (centres undefined)	25	0	4	1	50*
CC(=O)Nc1ccc(S(=O)(=O)N[C@@H](C)C(=O)N2CCN(c3ccccn3)CC2)cc1	-7	-1	-6	-1	-1
SMILES	HSF-1 act	DAX1 inh	HSF1 inh	GAA850 FXN act	AHR act
Cc1ccc(Nc2nc(N)c([N+](=O)[O-])c(N3CCCC(C)C3)n2)cc1C (centres undefined)	21	1	9	5	51*
O=C1C2C(C(=O)N1/N=C/c1cccc([N+](=O)[O-])c1)C1C=CC2C12CC2 (centres undefined)	4	1	-4	5	12
O=C(COC(=O)C1CC1)Nc1ccc(Oc2ccccc2)cc1	6	0	3	-2	2
O=C(Cc1cccs1)N/N=C\c1ccc([N+](=O)[O-])s1	10	-3	5	-1	3
COc1ccc(N(CC(=O)Nc2ccc3c(c2)OCO3)S(=O)(=O)c2ccccc2)cc1	4	-1	3	2	42
C=C(C(=O)c1ccccc1)C(c1ccccc1)C(C)C(=O)c1ccccc1 (centres undefined)	62*	-2	47	-3	-1
COc1c(C(=O)Nc2ccc(Br)cn2)ccc2ccccc12	33	3	7	5	45
COC(=O)c1ccc(C2NC(C(=O)O)CS2)cc1 (centres undefined)	1	4.6*	-1	1	3
COc1ccc(-n2ncc3c(NCCCN4CCOCC4)ncnc32)cc1	-59	2	-55*	-2	4
Cn1c(CNc2ccc(Cl)cc2)nnc1SCC#N	15	0	4	2	59*
COc1ccc(NC(=O)C(=O)NCCCO)cc1Cl	11	4.5*	5	1	62*
COc1ccc(C)cc1NC(=O)c1cnc2n(c1=O)CCS2	30	2	17	5	24
CC(C)(C)NC(=O)NC(=O)COC(=O)CNS(=O)(=O)c1ccc(Br)cc1Cl	20	5.8*	6	-1	-1
CSc1ccc(N=Nc2c(C)[nH]n(C)c2=O)cc1	16	2	20	3	75*
Cc1ccc(C(=O)c2sc3nsc(C)c3c2N)cc1	61*	1	33	4	64*
CC(=O)n1cc(C(C[N+](=O)[O-])SCCN)c2ccccc21 (centres undefined)	59*	1	14	1	51*
O=C(CSc1nncc2ccccc12)Nc1cccc(O)c1	67*	-2	28	-1	1
COc1ccccc1OCc1cc(C(=O)NCc2ccc(N3CCCC3=O)cc2)no1	7	0	2	5	0
COc1ccccc1NC(=O)c1ccccc1C(=O)Nc1ccccc1OC	-4	-1	-2	-1	-1
Clc1ccc(-c2csc(N3CCOCC3)n2)cc1	53*	1	24	3	/
Cn1cc(Cl)c(C(=O)Nc2nccs2)n1	17	1	-4	2	3
COc1cc(-c2nnc(SC/C=C/c3ccccc3)n2N)cc(OC)c1OC	79*	-1	46	-3	2
O=C1CSC(=S)N1/N=C/c1cccc(C(F)(F)F)c1	68*	1	52	1	5
CN(C(=O)CN1CCN(c2ccccc2F)CC1)C1CCCc2ccccc21 (centres undefined)	4	-2	-2	-1	0
CC(=O)N1N=C(c2ccc(C)cc2)OC1c1ccc(Br)cc1 (centres undefined)	57*	1	37	6	5
O=C(O)c1ccc(OCCCCCCOC2CCCCO2)cc1 (centres undefined)	-1	4.5*	-5	1	0
CC(Cc1cccs1)NC(=O)CCCn1nnnc1CN1CCOCC1 (centres undefined)	-5	0	-9	0	0
